Among the data in paper PMC3218832 are binding signal values, retold here.

Among the targets are RELARELA (p65 homodimer) (Homo sapiens, UniProt Q04206 1-307); p50p50 homodimer (Homo sapiens, UniProt P19838 7-356); RELB subunit;p50 subunit (Homo sapiens;Homo sapiens, UniProt Q01201;P19838 120-401;7-356).
Common to all, as to assay: protein binding microarray; high values mean tight binding
Common to all, as to conditions: dsDNA, one strand shown

The target in a further assay is T1, p52p52 homodimer (Homo sapiens, UniProt Q00653 4-332).
T1 sequence: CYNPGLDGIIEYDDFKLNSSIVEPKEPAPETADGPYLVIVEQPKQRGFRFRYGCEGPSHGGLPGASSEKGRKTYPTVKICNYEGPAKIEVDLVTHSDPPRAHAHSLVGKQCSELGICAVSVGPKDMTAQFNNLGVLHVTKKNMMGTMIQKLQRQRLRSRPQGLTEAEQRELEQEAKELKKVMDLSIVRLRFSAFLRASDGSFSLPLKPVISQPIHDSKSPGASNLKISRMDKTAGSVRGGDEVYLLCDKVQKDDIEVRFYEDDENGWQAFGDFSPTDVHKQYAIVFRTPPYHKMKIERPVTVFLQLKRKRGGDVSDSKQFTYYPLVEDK

Assay [1] has as its target RELA (p65) subunit of heterodimer;p50 subunit (Homo sapiens;Homo sapiens, UniProt Q04206;P19838 1-307;7-356).
Assay [2] deals with RELA (p65) subunit of heterodimer;p52 subunit (Homo sapiens;Homo sapiens, UniProt Q04206;Q00653 1-307;4-332).
Another assay addresses T2, RELB subunit;p52 subunit (Homo sapiens;Homo sapiens, UniProt Q01201;Q00653 120-401;4-332).
T2 sequence 1: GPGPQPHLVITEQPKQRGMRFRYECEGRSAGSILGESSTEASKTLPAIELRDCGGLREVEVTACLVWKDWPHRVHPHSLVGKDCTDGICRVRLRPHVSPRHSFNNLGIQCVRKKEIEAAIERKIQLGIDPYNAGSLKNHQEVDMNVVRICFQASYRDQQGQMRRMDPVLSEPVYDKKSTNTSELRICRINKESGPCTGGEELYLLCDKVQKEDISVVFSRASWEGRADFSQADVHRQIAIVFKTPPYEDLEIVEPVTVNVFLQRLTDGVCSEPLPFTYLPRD
T2 sequence 2: T1 sequence

Assay [3] has as its target C-Rel subunit;p50 subunit (Homo sapiens;Homo sapiens, UniProt Q04864;P19838 1-285;7-356).
Assay [4] addresses T3, C-Rel subunit;p52 subunit (Homo sapiens;Homo sapiens, UniProt Q04864;Q00653 1-285;4-332).
T3 sequence 1: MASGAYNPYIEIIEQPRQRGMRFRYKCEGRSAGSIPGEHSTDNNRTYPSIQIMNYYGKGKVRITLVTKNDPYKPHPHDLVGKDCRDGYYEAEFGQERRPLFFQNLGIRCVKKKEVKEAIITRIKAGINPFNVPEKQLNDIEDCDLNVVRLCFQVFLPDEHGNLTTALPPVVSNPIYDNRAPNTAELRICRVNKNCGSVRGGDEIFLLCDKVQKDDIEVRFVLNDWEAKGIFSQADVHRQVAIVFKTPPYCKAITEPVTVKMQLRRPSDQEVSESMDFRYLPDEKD
T3 sequence 2: T1 sequence

p50p50 homodimer, sequence (P19838 7-356): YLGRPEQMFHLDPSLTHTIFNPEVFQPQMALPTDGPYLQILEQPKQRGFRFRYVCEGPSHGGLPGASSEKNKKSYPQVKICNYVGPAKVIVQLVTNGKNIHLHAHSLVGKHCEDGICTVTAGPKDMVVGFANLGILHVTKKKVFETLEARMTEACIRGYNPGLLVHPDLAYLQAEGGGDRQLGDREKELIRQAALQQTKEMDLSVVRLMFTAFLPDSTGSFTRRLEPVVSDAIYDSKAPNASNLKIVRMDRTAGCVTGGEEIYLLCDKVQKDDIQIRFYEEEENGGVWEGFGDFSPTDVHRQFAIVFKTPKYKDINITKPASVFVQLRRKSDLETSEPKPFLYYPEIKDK
RELARELA (p65 homodimer), sequence (Q04206 1-307): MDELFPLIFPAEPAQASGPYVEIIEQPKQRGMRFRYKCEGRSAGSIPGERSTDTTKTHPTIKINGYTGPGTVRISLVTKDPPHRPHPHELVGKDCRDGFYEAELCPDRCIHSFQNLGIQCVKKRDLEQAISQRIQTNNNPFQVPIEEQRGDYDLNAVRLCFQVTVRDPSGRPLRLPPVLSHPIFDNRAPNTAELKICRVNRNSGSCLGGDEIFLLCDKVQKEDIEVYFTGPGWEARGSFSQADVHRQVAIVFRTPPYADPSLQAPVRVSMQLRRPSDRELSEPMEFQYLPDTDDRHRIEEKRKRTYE
RELA (p65) subunit of heterodimer;p50 subunit, sequence (Q04206 1-307, chain 1 of 2): as the sequence (Q04206 1-307) above
RELA (p65) subunit of heterodimer;p50 subunit, sequence (P19838 7-356, chain 2 of 2): as the sequence (P19838 7-356) above

Take CGGTTTTTCCC: the binding signal in the assay with RELARELA (p65 homodimer) turned out to be 3.71 z-score; with p50p50 homodimer, 0.935 z-score; in the assay with p52p52 homodimer, 2.66 z-score; in [1], 1.81 z-score; in [2] it was 1.88 z-score; with RELB subunit;p50 subunit, 1.05 z-score. The binding signal stood at 1.78 z-score with RELB subunit;p52 subunit, 1.57 z-score in [3] and 2.3 z-score in [4].
As to CAGGTCATCCT, the binding signal with RELARELA (p65 homodimer) is -0.599 z-score; with p50p50 homodimer it was -1.84 z-score; in the assay with p52p52 homodimer, -0.537 z-score; in assay [1], -1.21 z-score; in assay [2], -1.08 z-score; with RELB subunit;p50 subunit, -1.24 z-score. The binding signal in the assay with RELB subunit;p52 subunit is -0.916 z-score; in assay [3], -1.52 z-score; in [4] it was -1.02 z-score.
Regarding CGGATGGCCCT, the binding signal was -1 z-score with RELARELA (p65 homodimer); -1.09 z-score with p50p50 homodimer; -0.625 z-score in the assay with p52p52 homodimer; -0.472 z-score in assay [1]; -0.684 z-score in assay [2]; -0.367 z-score with RELB subunit;p50 subunit. The binding signal is -0.331 z-score in the assay with RELB subunit;p52 subunit, -0.715 z-score in assay [3] and -0.706 z-score in assay [4].
Take CAGATCGTCCT: the binding signal with RELARELA (p65 homodimer) is -0.0967 z-score; with p50p50 homodimer, -1.22 z-score; with p52p52 homodimer it was -0.471 z-score; in assay [1], -1 z-score; in assay [2], -0.796 z-score; with RELB subunit;p50 subunit, -0.842 z-score. Further, the binding signal with RELB subunit;p52 subunit is -0.777 z-score; in [3] it was -1.17 z-score; in [4] it was -0.663 z-score.
With GAATGGATCCC, the binding signal with RELARELA (p65 homodimer) is -0.423 z-score; with p50p50 homodimer it was -0.946 z-score; with p52p52 homodimer, -0.505 z-score; in assay [1], -0.796 z-score; in [2], -0.763 z-score; with RELB subunit;p50 subunit, -0.777 z-score. In addition, the binding signal with RELB subunit;p52 subunit is -0.774 z-score; in assay [3] it was -1.02 z-score; in [4], -0.839 z-score.
For the sequence CAAATCTCCCT, the binding signal turned out to be 0.0987 z-score with RELARELA (p65 homodimer); 1.24 z-score in the assay with p50p50 homodimer; 0.832 z-score in the assay with p52p52 homodimer; 1.06 z-score in assay [1]; 1.05 z-score in [2]; 1.35 z-score with RELB subunit;p50 subunit. The binding signal with RELB subunit;p52 subunit was determined as 1.4 z-score; in [3], 0.664 z-score; in [4] it was 1.06 z-score.
With AAAATGATCCC, the binding signal is -0.603 z-score in the assay with RELARELA (p65 homodimer); -0.272 z-score with p50p50 homodimer; -0.265 z-score in the assay with p52p52 homodimer; -0.543 z-score in assay [1]; -0.453 z-score in assay [2]; -0.443 z-score with RELB subunit;p50 subunit. Further, the binding signal with RELB subunit;p52 subunit is -0.704 z-score; in assay [3], -0.71 z-score; in assay [4], -0.512 z-score.
For AAAATAGTCCT, the binding signal is -0.023 z-score in the assay with RELARELA (p65 homodimer); -0.728 z-score with p50p50 homodimer; -0.497 z-score with p52p52 homodimer; -0.709 z-score in assay [1]; -0.767 z-score in assay [2]; -0.806 z-score with RELB subunit;p50 subunit. Further, the binding signal with RELB subunit;p52 subunit was -0.856 z-score; in assay [3], -0.761 z-score; in assay [4], -0.606 z-score.
As to CAATTATCCCC, the binding signal in the assay with RELARELA (p65 homodimer) came out at 0.4 z-score; with p50p50 homodimer it was 1.12 z-score; in the assay with p52p52 homodimer, 1.04 z-score; in assay [1] it was 1.31 z-score; in assay [2] it was 1.12 z-score; in the assay with RELB subunit;p50 subunit, 1.3 z-score. Moreover, the binding signal came out at 1.33 z-score in the assay with RELB subunit;p52 subunit, 1.2 z-score in [3] and 0.884 z-score in assay [4].
For the sequence AAGAGAGTCCT, the binding signal in the assay with RELARELA (p65 homodimer) is 0.889 z-score; with p50p50 homodimer it was -0.892 z-score; with p52p52 homodimer, -0.435 z-score; in assay [1], -0.32 z-score; in [2], -0.676 z-score; with RELB subunit;p50 subunit, -0.818 z-score. Further, the binding signal was -0.673 z-score with RELB subunit;p52 subunit, -0.59 z-score in assay [3] and -0.442 z-score in assay [4].
As to GAGATAGTCCT, the binding signal was -0.228 z-score with RELARELA (p65 homodimer); -0.791 z-score in the assay with p50p50 homodimer; -0.575 z-score in the assay with p52p52 homodimer; -0.973 z-score in assay [1]; -0.809 z-score in [2]; -0.986 z-score with RELB subunit;p50 subunit. Also, the binding signal with RELB subunit;p52 subunit was -0.865 z-score; in [3] it was -1.2 z-score; in assay [4] it was -0.764 z-score.
In the case of GGGTAGGCCCC, the binding signal is -0.379 z-score with RELARELA (p65 homodimer); 0.314 z-score in the assay with p50p50 homodimer; 1.45 z-score with p52p52 homodimer; 0.396 z-score in [1]; 1.04 z-score in assay [2]; 0.459 z-score in the assay with RELB subunit;p50 subunit. Besides, the binding signal with RELB subunit;p52 subunit came out at 0.305 z-score; in [3], 0.392 z-score; in assay [4] it was 0.593 z-score.
For GAGTTCTTCCT, the binding signal with RELARELA (p65 homodimer) is -0.0672 z-score; with p50p50 homodimer, -1.52 z-score; with p52p52 homodimer, -0.678 z-score; in assay [1], -0.535 z-score; in [2] it was -0.734 z-score; with RELB subunit;p50 subunit, -0.845 z-score. The values for the binding signal (with RELB subunit;p52 subunit; in assay [3]; in assay [4]) were -0.72 z-score, -0.764 z-score and -0.548 z-score, respectively.
On to GAAGGAACCCT, for which the binding signal with RELARELA (p65 homodimer) is -0.526 z-score; with p50p50 homodimer, -1.31 z-score; in the assay with p52p52 homodimer, -0.566 z-score; in assay [1], -0.887 z-score; in [2] it was -0.818 z-score; with RELB subunit;p50 subunit, -0.996 z-score. The binding signal in the assay with RELB subunit;p52 subunit is -0.793 z-score; in assay [3], -1.1 z-score; in [4], -0.694 z-score.
As for CGGAGTATCCC, the binding signal with RELARELA (p65 homodimer) was 0.97 z-score; in the assay with p50p50 homodimer, -0.805 z-score; with p52p52 homodimer it was -0.256 z-score; in [1], 0.294 z-score; in assay [2], -0.0559 z-score; with RELB subunit;p50 subunit it was -0.605 z-score. In addition, the binding signal is -0.711 z-score in the assay with RELB subunit;p52 subunit, -0.0452 z-score in assay [3] and -0.0756 z-score in assay [4].
